The results in this text go back to PubChem BioAssay.

Records with an inconclusive call do not appear. Calls of active or inactive are those of the source. Unless noted, no rule for the calls is given here.

Test [1] relates to Neuropilin-2 / VEGF-C interaction (human). In words: inhibitors of NRP2–VEGF-C binding, biochemical, microplate binding format, z-score (AID 743281). To be noted: microplate NRP2/VEGF-C binding assay; stronger effect = lower value.
A short description of test [2]: growth inhibition of DIPG glioma cells, dose response, cell-based, SU-DIPG-XVII, MIPE5.0, CellTiter-Glo, qHTS (AID 1347060; cut-off not given, nearly all actives have AC50 up to about 26 µM;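 as to AC50: cells exposed to compound for 48 hours before viability readout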). To be noted: SU-DIPG-XVII viability, CellTiter-Glo ATP luminescence.
Test [3] is described as follows: growth inhibition of DIPG glioma cells, dose response, cell-based, JHH-DIPG-1, MIPE4.0, CellTiter-Glo, qHTS (AID 1347062; cut-off not given, nearly all actives have AC50 up to about 27 µM). Particulars: JHH-DIPG-1 viability, CellTiter-Glo ATP luminescence.
Test [4] in a line: viability loss in pontine glioma line – cell-based, SU-DIPG-XXV, MIPE5.0, CellTiter-Glo, qHTS, dose response (AID 1347065; cut-off not given, nearly all actives have AC50 up to about 26 µM;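 also: cells exposed to compound for 48 hours before ATP readout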). Particulars: CellTiter-Glo ATP luminescence.
A short description of test [5]: JHH-DIPG-1 glioma cell viability, MIPE5.0 library, CellTiter-Glo luminescence, qHTS (AID 1347067; cut-off not given, nearly all actives have AC50 up to about 26 µM;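 also: cells exposed to compound for 48 hours before readout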). Particulars: JHH-DIPG-1 glioma viability, CellTiter-Glo ATP luminescence.
The nature of test [6]: SU-DIPG-XXV glioma cell viability, MIPE5.0 library, qHTS (AID 1347068; cut-off not given, nearly all actives have IC50 up to about 30 µM).
A short description of test [7]: growth inhibition of DIPG glioma cells, dose response, cell-based, SU-DIPG-XIII, MIPE4.0, CellTiter-Glo, qHTS (AID 1347061; cut-off not given, nearly all actives have AC50 up to about 37 µM;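 also: cells exposed to compound for 48 hours before readout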). Particulars: SU-DIPG-XIII viability, CellTiter-Glo ATP luminescence.
Test [8] is described as follows: growth inhibition of DIPG glioma cells, dose response, cell-based, SU-DIPG-XIII, MIPE5.0, CellTiter-Glo, qHTS (AID 1347064; cut-off not given, nearly all actives have AC50 up to about 23 µM). To be noted: SU-DIPG-XIII viability, CellTiter-Glo ATP luminescence.
Test [9] can be described thus: SU-DIPG-VI glioma cell viability, MIPE4.0 library, CellTiter-Glo luminescence, qHTS (AID 1347066; cut-off not given, nearly all actives have AC50 up to about 30 µM;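 also: cells exposed to compound for 48 hours before readout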). Particulars: CellTiter-Glo ATP luminescence.
In test [10] the target is NAD(+) hydrolase SARM1 (Homo sapiens) (UniProt Q6SZW1). In words: SARM1 TIR NADase inhibitors, cell lysate, NAD-Glo luminescence (AID 1508614;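 active = compound whose remaining NAD level is above about 45 nM, limit read from the data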;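 also: higher remaining NAD means stronger inhibition of SARM1 NADase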). Particulars: SAM-TIR HEK293T lysate NADase, at 1 µM, stronger effect = higher value.
NAD(+) hydrolase SARM1 (Homo sapiens), sequence (Q6SZW1 whole entry, looked up): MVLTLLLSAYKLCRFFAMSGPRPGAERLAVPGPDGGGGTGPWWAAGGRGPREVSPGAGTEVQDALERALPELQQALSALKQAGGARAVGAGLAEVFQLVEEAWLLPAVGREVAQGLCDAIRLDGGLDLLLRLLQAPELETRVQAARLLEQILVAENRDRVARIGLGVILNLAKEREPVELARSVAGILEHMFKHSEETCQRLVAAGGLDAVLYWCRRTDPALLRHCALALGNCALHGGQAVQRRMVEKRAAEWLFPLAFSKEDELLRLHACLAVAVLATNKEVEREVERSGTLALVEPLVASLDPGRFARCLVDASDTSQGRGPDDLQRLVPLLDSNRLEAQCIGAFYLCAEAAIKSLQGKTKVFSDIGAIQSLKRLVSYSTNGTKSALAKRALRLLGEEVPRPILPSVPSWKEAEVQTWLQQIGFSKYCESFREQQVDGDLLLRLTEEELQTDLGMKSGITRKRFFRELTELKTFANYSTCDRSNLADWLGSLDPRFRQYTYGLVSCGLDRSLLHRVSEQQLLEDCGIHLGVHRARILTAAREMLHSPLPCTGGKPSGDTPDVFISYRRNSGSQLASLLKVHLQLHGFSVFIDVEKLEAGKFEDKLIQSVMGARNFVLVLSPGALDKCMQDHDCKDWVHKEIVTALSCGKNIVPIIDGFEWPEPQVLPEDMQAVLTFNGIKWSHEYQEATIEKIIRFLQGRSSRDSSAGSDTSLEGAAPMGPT
Test [11] can be described thus: LFS_MB_P medulloblastoma growth inhibition, cell-based, chromothripsis tumors, cisplatin or BGB combos (AID 1671449; in the data active = inhibition above about 80%;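 also: cells exposed for 96 hours; 0% = vehicle DMSO and 100% = killing by high DMSO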). To be noted: LFS_MB_P medulloblastoma cells.
A short description of test [12]: HDN33 neuroblastoma growth inhibition, cell-based, chromothripsis tumors, cisplatin or BGB combos (AID 1671450; in the data active = inhibition above about 80%;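 also: cells exposed to compound for four days; 0% = vehicle DMSO and 100% = cell killing by high DMSO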). To be noted: HDN33 neuroblastoma cells, stronger effect = higher value.
Test [13] can be described thus: ICB984 medulloblastoma cell growth inhibition, synergistic combos for chromothripsis tumors, cisplatin or BGB combos (AID 1671451).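 Also: cells exposed for 96 hours before readout; 0% = vehicle DMSO and 100% = killing by high DMSO.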 Particulars: ICB984 medulloblastoma cells, drug combinations, stronger effect = higher value.
Test [14] can be described thus: HTB85 osteosarcoma cell growth inhibition, synergistic combos for chromothripsis tumors, BGB or cisplatin IC20 combos (AID 1671453; in the data active = inhibition above about 80%;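 also: cells exposed for 96 hours before readout; 0% = vehicle DMSO and 100% = high DMSO killing control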). Particulars: HTB85 osteosarcoma cells, drug combinations, stronger effect = higher value.
The nature of test [15]: MDA-MB-436 breast carcinoma cell growth inhibition, synergistic combos for chromothripsis tumors, BGB or cisplatin combos (AID 1671458).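 Also: cells exposed for 96 hours; 0% = vehicle DMSO and 100% = killing by high DMSO.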 Particulars: MDA-MB-436 breast carcinoma growth inhibition, drug combinations, stronger effect = higher value.
Test [16] in a line: growth inhibition of BT084 medulloblastoma cells, cell-based, ICGC_MB145, cisplatin and BGB IC40 combos (AID 1671461; in the data active = inhibition above about 80%;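 also: cells exposed to drugs for 96 hours; 0% = vehicle DMSO and 100% = high DMSO full killing control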). Particulars: drug combinations, stronger effect = higher value.
The nature of test [17]: growth inhibition of RCMB18 medulloblastoma cells, cell-based, cisplatin and BGB IC40 combos (AID 1671462; in the data active = inhibition above about 80%;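 also: cells exposed to compound for four days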). Particulars: stronger effect = higher value.
A short description of test [18]: growth inhibition of CRL1545 osteosarcoma cells, cell-based, cisplatin and BGB IC20 combos (AID 1671464; in the data active = inhibition above about 80%;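 also: cells exposed to compound for 96 hours before readout; 0% = vehicle DMSO and 100% = high DMSO killing control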). Particulars: stronger effect = higher value.
Setting [19] is: measured here: with BGB IC20 combination, at 0.5 µM.
Where [20] appears, read: measured here: with cisplatin IC20 combination, at 0.5 µM.

With `CC(C)c1ccc2c(c1)c(SC(C)(C)C)c(CC(C)(C)C(=O)O)n2Cc1ccc(Cl)cc1`, the z-score in [1] was -2.97 (inactive). Further, the AC50 in [2] is 18.6 µM (active); in test [4], 18.6 µM (active); in [5], 26.3 µM (active). For the same molecule, the outcome in test [3] and in test [6] was inactive.

With `Nc1nc(Cl)nc2c1ncn2[C@H]1C[C@H](O)[C@@H](CO)O1`, the z-score in test [1] was -0.302 (inactive). Also, the AC50 in [2] was 0.833 µM (active). Besides, the outcome in [7], in [5] and in test [6] was inactive.

As to `CC1c2cccc(O)c2C(O)=C2C(=O)C3(O)C(O)=C(C(N)=O)C(=O)C(N(C)C)C3C(O)C21` (stereo not given), the molecule was called inactive in test [5] and in [6].

For the molecule `CC1CNc2c(cccc2S(=O)(=O)N[C@@H](CCCN=C(N)N)C(=O)N2CC[C@@H](C)C[C@@H]2C(=O)O)C1` (stereo not given in full), in test [1], the z-score was -1.46 (inactive). The call in test [8], in test [4], in test [9], in test [5] and in test [6] was inactive.

Consider `Nc1ccn([C@@H]2CS[C@H](CO)O2)c(=O)n1`, for which, in test [1], the z-score is 0.62 (inactive). The molecule was classed as inactive in test [2], in test [8], in [4], in test [5] and in test [6]. In addition, the remaining NAD in test [10] is 10 nM (inactive).

For `CN1CCC[C@H]1c1cccnc1`, the remaining NAD in [10] was 10 nM (inactive).

Consider `O=C(O)C[C@H](O)C[C@H](O)/C=C/c1c(C2CC2)nc2ccccc2c1-c1ccc(F)cc1`, for which the outcome in test [1], in test [9] and in test [6] was inactive. For the same molecule, the half-maximal activity concentration (AC50) in test [4] and in [5] was 9.34 µM (active) in each case. Further, in [10], the remaining NAD was 10 nM (inactive).

Turning to `CCC(C)n1ncn(-c2ccc(N3CCN(c4ccc(OCC5COC(Cn6cncn6)(c6ccc(Cl)cc6Cl)O5)cc4)CC3)cc2)c1=O` (stereo not given), in test [1], the z-score was 0.805 (inactive).

For `CC(=O)CCCCn1cnc2c1c(=O)n(C)c(=O)n2C`, the z-score in [1] was -1.78 (inactive).

With `Nc1nc(Cl)nc2c1ncn2[C@@H]1O[C@H](CO)[C@@H](O)[C@H]1O`, the z-score in [1] was 0.198 (inactive).

As to `COc1cc(/C=C/c2ccc(O)cc2)cc(OC)c1`, the z-score in test [1] is -1.34 (inactive).

Consider `CNC(=O)Oc1ccc2c(c1)[C@]1(C)CCN(C)C1N2C` (stereo not given in full), for which the z-score in test [1] was -0.245 (inactive).

As for `CN(C)[C@@H]1C(=O)C(C(=O)NCN2CCCC2)=C(O)[C@@]2(O)C(=O)C3=C(O)c4c(O)cccc4[C@@](C)(O)C3CC12` (stereo not given in full), the z-score in [1] was 0.267 (inactive).

`CO[C@H]1/C=C/O[C@@]2(C)Oc3c(C)c(O)c4c(O)c(c(C=NN5CCN(C)CC5)c(O)c4c3C2=O)NC(=O)/C(C)=C\C=C\[C@H](C)[C@H](O)[C@@H](C)[C@@H](O)[C@@H](C)[C@H](OC(C)=O)[C@@H]1C`: the inhibition in test [11] (at 0.5 µM, stronger effect = higher value) was -11% (inactive); in [11] (measured here: combination with BGB IC20, at 0.005 µM), -12.4%; in [11] (measured here: combination with BGB IC40, at 0.005 µM) it was -11.3%; in [11] (measured here: combination with BGB IC40, at 0.05 µM), 7.63%; in test [11] (measured here: combination with cisplatin, at 0.5 µM, stronger effect = higher value), -13.1%; in test [11] (measured here: combination with cisplatin, at 5 µM, stronger effect = higher value), 25%. Also, the inhibition in test [12] (BGB combo, at 5 µM) is 2%; in test [12] (at 0.5 µM), 2.94% (inactive); in test [12] (cisplatin combo, at 5 µM) it was -6.32%; in test [12] (setting [19]), 7.7%; in test [12] (setting [20]) it was 10.2%; in test [12] (single agent, at 5 µM) it was 0.074%. The inhibition in test [13] (BGB IC20 combo, at 0.005 µM) is 6.74%; in [13] (BGB IC40 combo, at 0.005 µM), -7.18%; in test [13] (BGB IC40 combo, at 0.05 µM), 33.5%; in test [13] (at 0.5 µM) it was -10.8% (inactive); in [13] (cisplatin combo, at 0.05 µM) it was 33.5%; in test [13] (cisplatin combo, at 0.5 µM), -9.79%. In addition, the inhibition is -23.1% in [13] (cisplatin combo, at 5 µM); -0.291% in test [13] (measured here: 5 uM single agent, at 5 µM); -9.22% (inactive) in test [14] (at 0.5 µM); -34.1% in [14] (measured here: with BGB IC20, at 0.5 µM); 19.8% in [14] (measured here: with BGB IC20, at 5 µM); -3.74% in [14] (measured here: with cisplatin IC20, at 0.5 µM). Further, the inhibition is 32.8% in test [14] (measured here: with cisplatin IC20, at 5 µM); 32.5% in test [14] (single agent, at 5 µM); -11.2% (inactive) in test [15] (at 0.5 µM); -8.37% in test [15] (measured here: BGB combination, at 0.5 µM); 1.85% in test [15] (measured here: BGB combination, at 5 µM); -22.5% in test [15] (measured here: cisplatin combination, at 0.5 µM). Further, the inhibition in test [15] (measured here: cisplatin combination, at 5 µM) is 4.56%; in [16] (at 0.5 µM), -5.85% (inactive); in test [16] (cisplatin combination, at 0.5 µM), -3.4%; in test [16] (cisplatin combination, at 5 µM), -36.2%; in [16] (measured here: BGB IC40 combination 0.05 uM, at 0.05 µM), -6.21%; in [16] (single agent, at 5 µM), -1.11%. Also, the inhibition in test [17] (at 0.5 µM) is -18.2% (inactive); in [17] (cisplatin combo, at 5 µM) it was 4.58%; in test [17] (measured here: BGB IC40 combination, at 0.05 µM), -7.26%; in test [17] (measured here: combination with cisplatin, at 0.5 µM), -16%; in test [17] (single agent, at 5 µM) it was -21.9%; in test [18] (at 0.5 µM) it was -32.1% (inactive). Also, the inhibition in test [18] (setting [19]) is -8.55%; in test [18] (setting [20]), -44%; in test [18] (single agent, at 0.05 µM), 6.37%; in test [18] (single agent, at 5 µM), 27.5%.
